Counter-ions that a name gives are not always drawn.

One assay concerns Danio rerio larvae (5 dpf). Description: activity during period 15 (no stimuli), difference vs DMSO (percentage points (treated minus DMSO)); higher = more of the behaviour than the DMSO vehicle control. To be noted: 10 µM; exposure time: 3 h pre-incubation + 3 h imaging. The method, boiled down:
(§1)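 Library drugs were diluted 1000× from DMSO stocks into egg water to reach 10 µM and applied to 5-dpf wild-type zebrafish larvae in 96-well ProxiPlates, 48 larvae per drug. The larvae stayed exposed for 3 h before imaging and for the 3 h of imaging at 28.5 °C. Behaviour scores, given in percentage points, are the treated mean minus the vehicle mean for movement and upper-half location.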
Regarding `CC[C@H](C)C(=O)O[C@H]1C[C@@H](C)C=C2C=C[C@H](C)[C@H](CC[C@@H]3C[C@@H](O)CC(=O)O3)[C@H]21` [Lovastatin], the “activity during period 15” value was -4.33. For `CCOC(=O)[C@H](CCc1ccccc1)N[C@@H](C)C(=O)N1[C@H](C(=O)O)C[C@@H]2CCC[C@@H]21` [Ramipril], the “activity during period 15” value is -2.34. With `CCOC(=O)C1=C(COCCN)NC(C)=C(C(=O)OC)C1c1ccccc1Cl` (centres undefined) [Amlodipine besylate], the “activity during period 15” value was determined as 3.16. On to `O=C1CCc2ccc(OCCCCN3CCN(c4cccc(Cl)c4Cl)CC3)cc2N1` [Aripiprazole], for which the “activity during period 15” value was 4.18. For the compound `COc1cc2nc(N3CCN(C(=O)C4COc5ccccc5O4)CC3)nc(N)c2cc1OC` (centres undefined) [Doxazosin mesylate], the “activity during period 15” value was -7.81. As to `COCCc1ccc(OCC(O)CNC(C)C)cc1` (centres undefined) [Metoprolol tartrate], the “activity during period 15” value is 3.61. Same read-out and setting: then `CCc1nc(N)nc(N)c1-c1ccc(Cl)cc1` [Pyrimethamine], with -4.35; and `C[C@@H](O[C@H]1OCCN(Cc2n[nH]c(=O)[nH]2)[C@H]1c1ccc(F)cc1)c1cc(C(F)(F)F)cc(C(F)(F)F)c1` [Aprepitant], with -7.86; and `COc1ccccc1OCCNCC(O)COc1cccc2[nH]c3ccccc3c12` (centres undefined) [Carvedilol], with -6.43. Same read-out and setting: then `CC(C)(C(=O)c1cccnc1)c1cccnc1` [Metyrapone], with -7.26.

The next assay relates to Danio rerio larvae (5 dpf). Description: optomotor response to blue moving lines, difference vs DMSO (percentage points (treated minus DMSO)); higher = more of the behaviour than the DMSO vehicle control. To be noted: 10 µM; exposure time: 3 h pre-incubation + 3 h imaging. The method, boiled down: as §1
With `CC[C@H](C)C(=O)O[C@H]1C[C@@H](C)C=C2C=C[C@H](C)[C@H](CC[C@@H]3C[C@@H](O)CC(=O)O3)[C@H]21` [Lovastatin], the “optomotor response to blue moving lines” value worked out at 8.37. The same measure, in the same setting: then `O=C1CCc2cc(OCCCCc3nnnn3C3CCCCC3)ccc2N1` [Cilostazol], with 6.53.

Consider `CN[C@H]1CC[C@@H](c2ccc(Cl)c(Cl)c2)c2ccccc21` [Sertraline hydrochloride], for which the “optomotor response to blue moving lines” value is -9.96.

In the case of `NS(=O)(=O)c1cc2c(cc1Cl)NC(C1CC3C=CC1C3)NS2(=O)=O` (centres undefined) [Cyclothiazide], the “optomotor response to blue moving lines” value was -7.83. `O=C1CCc2ccc(OCCCCN3CCN(c4cccc(Cl)c4Cl)CC3)cc2N1` [Aripiprazole]: the “optomotor response to blue moving lines” value was -0.0385. Regarding `CC(=O)O[C@H]1C(=O)[C@@]2(C)[C@H]([C@H](OC(=O)c3ccccc3)[C@]3(O)C[C@H](OC(=O)[C@H](O)[C@@H](NC(=O)c4ccccc4)c4ccccc4)C(C)=C1C3(C)C)[C@]1(OC(C)=O)CO[C@@H]1C[C@@H]2O` [Taxol], the “optomotor response to blue moving lines” value is -0.599. Regarding `C[C@H]1O[C@H](O[C@H]2[C@H](O)[C@@H](O)[C@@H](O[C@H]3[C@H](O)[C@@H](O)C(O)O[C@@H]3CO)O[C@@H]2CO)[C@H](O)[C@@H](O)[C@@H]1N[C@H]1C=C(CO)[C@@H](O)[C@H](O)[C@H]1O` (some centres undefined) [Acarbose], the “optomotor response to blue moving lines” value worked out at 15.5. In the case of `CCc1nc(N)nc(N)c1-c1ccc(Cl)cc1` [Pyrimethamine], the “optomotor response to blue moving lines” value is 15.9. As to `CCOc1cc(CC(=O)N[C@@H](CC(C)C)c2ccccc2N2CCCCC2)ccc1C(=O)O` [Repaglinide], the “optomotor response to blue moving lines” value was -2.55.
